Results taken from publication PMC5540273 (PLoS ONE, 2017).
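Note: kd values determined as follow-up on hits from a single-replicate KINOMEscan panel screen.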

The compounds below were run on JAK2(JH1domain-catalytic).
For `Cn1cncc1C(=O)NC1CCN(c2ccnc(Nc3ccc(F)cc3)n2)C1` (stereo not drawn) [GSK1379717], the Kd was 1500 nM.
`COc1ccc(Nc2nccc(N3CCC(NC(=O)c4cc5ccccc5s4)C3)n2)cc1` (stereo not drawn) [GSK1379738] showed a Kd of 1800 nM.
For `COc1ccc2cc(-c3nc(-c4ccccc4C(C)C)[nH]c3-c3ccncc3)ccc2c1` [SB-660566], the Kd was > 10000 nM.
`Nc1cccc(-c2ccc3c(N)n[nH]c3c2)n1` [GSK2192730] was tested, and the Kd was > 10000 nM.

What follows are compounds tested on T1, JNK2.
T1 construct: gene MAPK9
`Fc1ccc(-c2nn3cccc(F)c3c2-c2ccncc2)cc1` [GW475620] was tested, and the Kd was 230 nM.
`Nc1nccc(-c2c(-c3ccc(F)cc3)ncn2C2CCN(Cc3ccccc3)CC2)n1` [SB-219980] gave a Kd of 43 nM.
Work on `Fc1ccc(-c2nc[nH]c2-c2ccncc2)cc1` [SB-217360] yielded a Kd of 85 nM.
`Fc1ccc(-c2nc3n(c2-c2ccncc2)CCS3)cc1` [GI98581] gave a Kd of 270 nM.
With `CNC(=O)c1ccc(C)c(-n2c(C)cc(OCc3ccc(F)cc3F)c(Br)c2=O)c1` the Kd was > 10000 nM.
`CCCCc1nn2ncccc2c1-c1ccnc(NC2CC2)n1` [GW684374] was tested, and the Kd was 1300 nM.

These compounds were tested on T2, JNK3.
T2 construct: gene MAPK10
In the case of `Fc1ccc(-c2nn3cccc(F)c3c2-c2ccncc2)cc1` [GW475620], the Kd is reported as 58 nM.
With `Nc1nccc(-c2c(-c3ccc(F)cc3)ncn2C2CCN(Cc3ccccc3)CC2)n1` [SB-219980] the Kd was 31 nM.
Work on `Fc1ccc(-c2nc[nH]c2-c2ccncc2)cc1` [SB-217360] yielded a Kd of 11 nM.
`Fc1ccc(-c2nc3n(c2-c2ccncc2)CCS3)cc1` [GI98581] was tested, and the Kd was 57 nM.
With `CNC(=O)c1ccc(C)c(-n2c(C)cc(OCc3ccc(F)cc3F)c(Br)c2=O)c1` the Kd was > 10000 nM.
For `CCCCc1nn2ncccc2c1-c1ccnc(NC2CC2)n1` [GW684374], the Kd was 740 nM.

Each compound was assayed on KIT.
With `COc1cccc(NC(=O)Nc2ccc(C)c(-c3ccc(C(=O)Nc4ccncc4)cc3)c2)c1` [GSK1398474] the Kd was 73 nM.
Compound `Cc1ccc(NC(=O)Nc2ccc(Cl)c(C(F)(F)F)c2)cc1-c1ccc(C(=O)Nc2ccncc2)cc1` [GSK1398470] has a Kd of 560 nM.
`CS(=O)(=O)Cc1ccc(Nc2nccc(-c3c(-c4cccc(NC(=O)C5CCCCC5)c4)nn4ncccc34)n2)cc1` [GSK350559] gave a Kd of 110 nM.
Compound `Cc1cnc(N)c(/C=C/c2cncc(C(=O)NCCc3ccc(Cl)cc3Cl)c2)c1.Cl` [GSK190937] has a Kd of 150 nM.
In the case of `Cc1ccc(NC(=O)Nc2ccc(Cl)cc2)cc1-c1ccc(C(=O)Nc2ccncc2)cc1` [GSK1398472], the Kd is reported as 140 nM.
`Cc1ccc(NC(=O)Nc2ccccc2F)cc1-c1ccc(C(=O)Nc2ccncc2)cc1` [GSK1398477] gave a Kd of 450 nM.
Work on `Cc1ccc(NC(=O)Nc2ccccc2)cc1-c1ccc(C(=O)Nc2ccncc2)cc1` [GSK1398471] yielded a Kd of 140 nM.
`Cc1ccc(NC(=O)c2ccc(Cl)cc2)cc1-c1ccc(C(=O)Nc2ccncc2)cc1` [GSK1398467] was tested, and the Kd was 170 nM.
